Assay results reported in PubChem BioAssay AID1626 (SRMLSC, 2009).
Values joined by “and” are separate entries in the source; they are usually repeats but may differ in a detail not shown here. Identical values can stand only once. About 2,000 (0.91%) of roughly 220,000 compounds were called active. About 2% were inconclusive and are not listed. No stated cut-off is given here; in the data, inconclusive means inhibition above about 80% without an active follow-up result; inactive means below that; test concentration not stated here. These entries were drawn from the full list. Results with a measured potency or affinity are listed apart.

assay: M. tuberculosis H37Rv growth inhibitors, H37Rv strain (AID 1626); details: hits give high values, concentration not given here;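 further: bacteria incubated seven days before Alamar blue readout; 0% = bacteria only wells and 100% = bacteria with antibiotic wells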

SMILES | inhibition
O=C(CSC1=NCCN1)NC12CC3CC(CC(C3)C1)C2 | -6.99% (inactive)
CCN(CC)S(=O)(=O)c1cc([N+](=O)[O-])ccc1N=Nc1c(O)[nH]c2ccccc12 | 0.25% (inactive)
COc1cccc(/C=N/NC(=S)Nc2cccnc2)c1 | 3.92% (inactive)
Cc1nnc(SCC(=O)N2CCC(Cc3ccccc3)CC2)n(N)c1=O | 7% (inactive)
COc1ccc(C2Nc3ccccc3C(=O)N2NC(=O)c2ccccc2)cc1OC (centres undefined) | 2.58% (inactive)
COc1cccc(NC(=O)CN(C)CC(=O)Nc2ccc(Cl)cc2[N+](=O)[O-])c1 | 7.39% (inactive)
Cc1cc(NCCCn2ccnc2)n2nc(-c3ccc(F)cc3)cc2n1 | -4.87% (inactive)
Cc1cccc(-c2cc3nc(C)cc(NCCCn4ccnc4)n3n2)c1 | 5.02% (inactive)
Cc1cc(NCCN2CCOCC2)n2nc(C)c(-c3ccc(Cl)cc3)c2n1 | 17.9% (inactive)
Cc1cccc(-c2cc3nc(C)cc(NCCCN(C)C)n3n2)c1 | -0.01% (inactive)
COCCNc1cc(C)nc2cc(-c3ccc(C)cc3)nn12 | -4.32% (inactive)
Cc1cc(NCCCn2ccnc2)n2nc(C)c(-c3ccccc3)c2n1 | -2.71% (inactive)
CCC(=O)Nc1ccccc1C(=O)OCc1ccc(C(=O)c2ccccc2)cc1 | 27.4% (inactive)
Nn1c(SCC(=O)N2CCOCC2)nnc1C1CC1 | -3.01% (inactive)
CCOC(=O)c1cc(N)cc([N+](=O)[O-])c1 | 5.48% (inactive)
Cc1cccc(C)c1NC(=S)N1CCCN(C)CC1 | -1.16% (inactive)
CCC(CC)C(=O)N1CCCC(c2nc(-c3cccs3)no2)C1 (centres undefined) | 10% (inactive)
CC1(OC(=O)CCc2ccccc2)C(=O)C=C2C=C3CCCN3C=C2C1=O (centres undefined) | 6.27% (inactive)
C/C(Cl)=C/Cn1c(SCC(C)C)nc2c1c(=O)[nH]c(=O)n2C | 3.03% (inactive)
COc1cccc(NC(=O)N2CCOCC2)c1 | -7.85% (inactive)
O=C(Oc1ccc(-c2cnc3ccccc3n2)cc1)c1cccc([N+](=O)[O-])c1 | 24% (inactive)
O=C(Oc1ccc(-c2cnc3ccccc3n2)cc1)c1ccco1 | 7.39% (inactive)
O=C(Nc1cccc(-c2cnc3ccccc3n2)c1)c1ccco1 | -2.67% (inactive)
O=C(Oc1ccc(-c2cnc3ccccc3n2)cc1)c1cc([N+](=O)[O-])ccc1Cl | 71.7% (inactive)
COc1ccc(OC)c(-c2cc(C(=O)Nc3c(C)nn(Cc4ccccc4C)c3C)no2)c1 | 72.8% (inactive)

SMILES | inhibition
Cc1ccccc1NC(=O)CN1C(=S)NC(C)(C)CC1C (centres undefined) | 2.34% (inactive)
Cc1sc2ncnc(Sc3nnnn3-c3ccc(Cl)cc3)c2c1C | -0.98% (inactive)
CSc1nnnn1-c1ccc(Cl)cc1 | -2.8% (inactive)
Cc1ccc(-n2cccc2C(=O)NS(=O)(=O)c2ccc(C)cc2)cc1 | -6.02% (inactive)
CCc1ccc(OCC(=O)O/N=C(\N)c2ccccn2)cc1 | 8.77% (inactive)
O=C(CSc1nc(-c2ccccc2)c(-c2ccccc2)[nH]1)NCC1CCCO1 (centres undefined) | -3.58% (inactive)
N#CC1=C(S)N(c2ccccc2)C(c2ccc(-c3cc(Cl)ccc3Cl)o2)NC1=O (centres undefined) | 9.36% (inactive)
N#CC1=C(S)N(c2ccccc2)C(c2ccc(-c3cccc(Cl)c3)o2)NC1=O (centres undefined) | 4.44% (inactive)
C/C=C/c1ccc(OCCCCNCc2ccco2)c(OC)c1 | -4.41% (inactive)
CCCN(CCC)C(=O)CC(c1ccccc1)c1ccc(C)cc1O (centres undefined) | 2.31% (inactive)
CCN(CC(=O)NCCC1=CCCCC1)S(=O)(=O)c1ccccc1 | -1.16% (inactive)
CCOC(=O)N1CCN(C(=O)c2ccc3nc(N4CCCCC4)sc3c2)CC1 | -6.19% (inactive)
COc1cccc(N2CCN(C(=O)c3ccc4nc(N5CCCCC5)sc4c3)CC2)c1 | 5.19% (inactive)
CSCCNC(=O)c1cccc(Cl)c1 | 3.62% (inactive)
Cn1c(=O)c2c(nc(CN3CCOCC3)n2CC(=O)c2ccccc2)n(C)c1=O | -10.9% (inactive)
CN1CCN(c2ncnc3c2c(-c2ccccc2)cn3-c2ccc(F)cc2)CC1 | 5.53% (inactive)
Cc1scc(C(=O)N/N=C/c2ccc(OCC(C)C)cc2)c1C | 6.9% (inactive)
COc1ccc(/C=C/c2ccncc2)cc1 | -1.37% (inactive)
Cc1ccc(-c2cc(-c3ccc(C)cc3)[n+](C)o2)cc1 | -0.95% (inactive)
COc1cccc(NC(=O)Cn2c(CCC(=O)O)ccc2-c2cccs2)c1 | -0.82% (inactive)
Cc1ccccc1NC(=O)c1ccc(CSc2ncccn2)cc1 | 5.28% (inactive)
O=C(NCc1ccc(F)cc1)c1ccc(N2CCc3ccccc32)c([N+](=O)[O-])c1 | 13.9% (inactive)
CS(=O)(=O)c1ccc(C(=O)NCc2ccc(F)cc2)cc1 | -6.92% (inactive)
CCn1cc(CNC(=O)c2ccc(C)s2)cn1 | -1.4% (inactive)
CCn1cc(CNC(=O)c2cccc([N+](=O)[O-])c2)cn1 | -9.32% (inactive)

SMILES | inhibition
CCOc1ccc(NC(=O)N2CCN(S(C)(=O)=O)CC2)cc1 | -3.68% (inactive)
COc1ccc(-n2cnc3c(sc4nccc(N(C)C)c43)c2=O)cc1 | 10.5% (inactive)
COc1ccc(C=C2C(=O)OC(C)(C)OC2=O)cc1OC | -16.1% (inactive)
CN(C)c1ccc(C=C2C(=O)OC(C)(C)OC2=O)cc1 | -0.63% (inactive)
COC(=O)CN(c1ccccc1)S(=O)(=O)c1cc(Br)ccc1OC | 5.26% (inactive)
CCOC(=O)Cc1csc(NC(=O)c2cc3c(s2)CCCC3)n1 | 6.6% (inactive)
CCOC(=O)Cc1csc(NC(=O)c2ccc(C)cc2)n1 | -1.68% (inactive)
Cc1ccc(/C=C/C(=O)c2ccc(O)cc2)cc1 | 11.5% (inactive)
COc1ccccc1/C=C/C(=O)c1ccc(NC(C)=O)cc1 | 94.1% (inactive)
CCOc1ccc(C(=O)/C=C/c2ccc(SC)cc2)cc1 | -1.12% (inactive)
CSc1ccc(/C=C/C(=O)Nc2ccccc2)cc1 | 33.9% (inactive)
CSc1ccc(/C=C/C(=O)c2ccc(NC(=O)C(C)C)cc2)cc1 | 75.2% (inactive)
CCOC(=O)Nc1ccc(C(=O)/C=C/c2ccccc2)cc1 | 10.2% (inactive)
O=C(Nc1nnc(CC2=CCCCC2)s1)Nc1ccccc1F | -2.47% (inactive)
Cc1nnc2c3ccccc3c(-c3ccccc3)nn12 | 5.99% (inactive)
CCCC(=O)c1c[nH]c(C(=O)NCc2ccco2)c1 | -9.43% (inactive)
Cc1ccc(Cn2cc(/C=N/NC(=O)Cc3nnc(NC(=O)c4ccc(C)cc4)s3)c3ccccc32)cc1 | 7.8% (inactive)
O=C(CCNC(=O)c1ccco1)NCc1ccccc1 | 0.15% (inactive)
COc1ccc(N2CCN(c3nc(NCCc4ccc(OC)c(OC)c4)nc(OC)n3)CC2)cc1 | 34.2% (inactive)
COc1ccc(CCNc2nc(N3CCOCC3)nc(N3CCOCC3)n2)cc1OC | 8.14% (inactive)
CC(C)CCN1CCN(Cc2ccc(C#CC(C)(C)O)s2)CC1CCO (centres undefined) | 9.71% (inactive)
CC(=O)c1ccc(-c2ccc(C(=O)N3CCCc4ccccc43)o2)cc1 | 17.9% (inactive)
CSc1sc(-c2ccnc(=S)[nH]2)c(-c2ccccc2)c1C#N | -4.19% (inactive)
Cc1ccc(C(=O)NCc2ccccc2)cc1Br | -8.73% (inactive)
CCOC(=O)N1CCN(CCC(=O)Nc2cccc(Br)c2)CC1 | -0.92% (inactive) and -12.2% (inactive)

SMILES | inhibition
CCOC(=O)N1CCN(CCC(=O)Nc2ccc(Br)cc2)CC1 | -16.8% (inactive)
O=C(CSCc1nc2ccccc2[nH]1)Nc1ccccc1 | 0.99% (inactive)
Cc1ccc(NC(=O)CNCc2ccccc2)c(Br)c1 | -0.29% (inactive)
O=C(CNCc1ccccc1)Nc1ccc(F)cc1 | -5.31% (inactive)
COC(=O)Nc1ccc(Oc2ccccc2)cc1 | -4.37% (inactive)
COc1ccccc1NC(=O)CSCc1nc2ccccc2[nH]1 | -0.98% (inactive)
CCc1cccc(NC(=S)N(CCCN2CCOCC2)C(C)c2cc3cccc(OC)c3o2)c1 (centres undefined) | -11.9% (inactive)
COc1ccc(CNC(=O)CCSCc2cccc(Cl)c2)c(OC)c1 | -4.73% (inactive)
O=C(Nc1nc(-c2ccc(S(=O)(=O)N3CCCC3)cc2)cs1)c1ccco1 | 7.57% (inactive)
COCCOCCn1c(/C=C/c2ccccc2)nc2ccccc21 | 11% (inactive)
O=S(=O)(NCc1ccccc1)c1ccccc1Br | 4.19% (inactive)
CCN(CC)S(=O)(=O)c1ccc2c(c1)nc(CCC(=O)Nc1ccccc1Cc1ccccc1)n2CC | -0.79% (inactive)
COc1ccc(/C=C2\SC(=S)NC2=O)cc1OS(=O)(=O)c1ccc(NC(C)=O)cc1 | -3.97% (inactive)
Cc1ccccc1N(CC(=O)Nc1ccccc1C(=O)O)S(C)(=O)=O | -1.04% (inactive)
CCN(CC)c1nc(-c2nn[nH]n2)nc(N(CC)CC)n1 | -3.01% (inactive)
CCOC(=O)C(=O)Nc1ccc(Oc2ccccc2)cc1 | -13.3% (inactive)
O=C(O)/C=C\C(=O)Nc1ccc(Oc2ccccc2)cc1 | -4.64% (inactive)
CC(C)(C)NC(=O)C1CC(=O)OC12CCOC(C)(C)C2 (centres undefined) | 0.06% (inactive)
COC(=O)CN(c1ccccc1)S(=O)(=O)c1ccc(F)cc1 | -4.89% (inactive)
O=[N+]([O-])C(=c1ccc2c(c1)N1C3=C(CCCC3)CC3CCCCC31N=2)[N+](=O)[O-] (centres undefined) | -8.62% (inactive)
CC(=O)c1ccc(NC(=O)CSC(C)C)cc1 | 0.93% (inactive)
CC(=O)c1ccc(NC(=O)CSCCO)cc1 | -4.48% (inactive)
O=C(CSCC(=O)NC1CCCC1)Nc1ccccc1 | 6.01% (inactive)
O=C(CSCC(=O)NC1CC1)Nc1ccccc1 | -9.05% (inactive)
